The source made the active and inactive calls. Rule for the calls: active = hit-call score of the fitted dose curve at least 0.9, where 1 is the maximum; inactive = score below 0.9.

This test can be described thus: CCTE_Padilla_ZF_Score.Tail: CCTE's 144 Hour Post-fertilization zebrafish Assay Score for Tail Malformation, Padilla Lab (AID 2284414). The method, then:
CCTE_Padilla_ZF_Phenotype_Score is a whole embryo, multiplexed assay using zebrafish ova exposed for 144 hours post fertilization on a 96-well plate.CCTE_Padilla_ZF_Score.Tail is one of one assay component(s) measured or calculated from the CCTE_Padilla_ZF_Phenotype_Score assay. It is designed to make measurements of zebrafish development as detected with brightfield microscopy of developing zebrafish embryos.Data from the assay component CCTE_Padilla_ZF_Score.Tail was analyzed into 1 assay endpoints. This assay endpoint, CCTE_Padilla_ZF_Score.Tail, was analyzed in the positive analysis fitting direction relative to DMSO as the negative control and baseline of activity. Using a type of viability reporter, gain-of-signal activity can be used to understand changes in developmentals as they relate to the whole embryo. To generalize the intended target to other relatable targets, this assay endpoint is annotated to the zebrafish development intended target family, where the subfamily is lower trunk morphogenesis.
Zebrafish husbandry: Wild type adult zebrafish (Danio rerio; undefined outbred stock obtained from Aquatic Research Organisms, Hampton, NH, 03842) were housed in an AAALAC-approved animal facility at 28C with a 14:10 h light: dark cycle (lights on at 08:30 h). Adult fish (2-3 females per male; density = 15-20 adults per tank) were kept in one of several 9-liter (L) flow-through colony tanks (Aquaneering Inc., San Diego, CA). All adults in a colony tank were placed in a 2 L (static) breeding tank (Aquatic Habitats, Apopka, FL) one hour prior to light onset. Typically, adults from two to three colony tanks were mated on the same day. Two hours after light onset the adults were returned to the colony tank. All embryos were gathered from each breeder tank, pooled, and placed in a 28C water bath for 2 h, followed by two washes with 0.06% bleach (v/v) in 10% Hanks' Balanced Salt Solution (13.7 mM NaCl 0.54 mM KCl, 25 uM Na2HPO4, 130 uM CaCl2 100 um MgSO4 and 420 um NaHCO3,), hereafter referred to as Hanks' solution, for 5 min in order to remove any residual bacteria or fungi. Immediately following washing, the embryos were examined, and healthy embryos were separated from dead or unfertilized eggs and moved into fresh Hanks'. Chemical exposures: Zebrafish embryos were exposed in 96-well plates. Between 6- and 8-hours post fertilization (hpf), healthy embryos (with chorions) were transferred, one embryo per well, into 96 well (0.5 mL) microtiter plates (Cell Culture-Treated, Flat-Bottom Microplate 96 well [Corning Costar, Kennebunk, ME; Cat 09-761-145]) filled with 200 uL of Hanks' solution. A random number generator was used to assign the order in which the rows of embryos were plated in 96 well plates each week. After plating, the embryos were dosed with 0.8 uL of the chemical dosing solution then immediately sealed with AlumaSeal II (Excel Scientific Inc, Victorville, CA) to prevent volatilization of the chemicals, and then placed in a leakproof secondary container. These containers were placed in an incubator maintained on a 14:10 h light: dark cycle at 26C for rearing. On 5 dpf, live larvae were gently moved out of the plate with test chemicals and into a new 96 well mesh plate (Millipore Corp., Bedford, MA) with just the Hanks' solution. Once within the mesh well plate, the animals were rinsed with 400 uL of fresh Hanks' three times, and then the plates were covered with a non-adhesive material (Microseal A, BioRad, Hercules, CA), plate lid added, and then plate sides wrapped in Parafilm (PM992, Bermis Company, Neenah, WI), and returned to the incubator. […]
Take `COC(F)(C(F)F)C(F)(F)F` (stereo not given): the call was inactive.
Consider `O=S(=O)(O)CCC(F)(F)C(F)(F)C(F)(F)C(F)(F)F`, for which the outcome was inactive.
The result for `OCCCC(F)(F)C(F)(F)C(F)(F)C(F)(F)C(F)(F)C(F)(F)C(F)(F)C(F)(F)F` reads “inactive”.
As for `NC(=O)C(F)(F)C(F)(F)C(F)(F)C(F)F`, the result was inactive.
The result for `O=C(O)C(F)(F)C(F)(F)C(F)(F)C(=O)O` reads “inactive”.
In the case of `O=S(=O)(Cl)C(F)(F)C(F)(F)C(F)(F)C(F)(F)C(F)(F)C(F)(F)C(F)(F)C(F)(F)F` it was “inactive”; in that of `O=C(O)C(F)(F)C(F)(F)C(F)(F)OC(F)(F)F`, “inactive”.
In the case of `NCC(F)(F)C(F)(F)C(F)(F)C(F)(F)C(F)(F)C(F)(F)F` it was “inactive”; in that of `C=C(C)C(=O)OCC(F)(F)C(F)(F)C(F)(F)C(F)F`, “inactive”.
As to `OCCCCC(F)(F)C(F)(F)C(F)(F)C(F)(F)F`, the outcome was inactive.
`NC(=O)C(F)(F)C(F)(F)C(F)(F)F`: the compound was classed as inactive.
In the case of `OCC(F)(F)C(F)(F)C(F)(F)C(F)(F)C(F)(F)C(F)(F)C(F)(F)C(F)(F)CO` it was “inactive”.
In the case of `C=CC(=O)OCCC(F)(F)C(F)(F)C(F)(F)C(F)(F)F` it was “inactive”.
In the case of `CCN(CCO)S(=O)(=O)C(F)(F)C(F)(F)C(F)(F)C(F)(F)C(F)(F)C(F)(F)C(F)(F)C(F)(F)F` it was “inactive”; in that of `NC(=O)C(F)(F)C(F)(F)C(F)(F)C(F)(F)C(F)(F)C(F)(F)C(F)(F)F`, “inactive”.
Consider `O=C(Cl)C(F)(F)C(F)(F)C(F)(F)C(F)(F)C(F)(F)C(F)(F)C(F)(F)F`, for which the result was inactive.
The result for `C=CC(=O)OCC(F)(F)C(F)(F)C(F)(F)C(F)(F)C(F)(F)C(F)(F)C(F)(F)C(F)F` reads “inactive”; that for `O=C(O)CCC(F)(F)C(F)(F)C(F)(F)C(F)(F)C(F)(F)C(F)(F)C(F)(F)F`, “inactive”.
Regarding `OCC(F)(F)C(F)(F)C(F)(F)CO`, the call was inactive.
The result for `OC(O)C(F)(F)C(F)(F)F` reads “inactive”.
In the case of `CNS(=O)(=O)C(F)(F)C(F)(F)C(F)(F)C(F)(F)C(F)(F)C(F)(F)C(F)(F)C(F)(F)F` it was “inactive”; in that of `FC(F)(F)C(F)(F)C(F)(F)C(F)(F)C(F)(F)C(F)(F)C(F)(F)CCI`, “inactive”; in that of `NS(=O)(=O)C(F)(F)C(F)(F)C(F)(F)C(F)(F)C(F)(F)C(F)(F)F`, “inactive”.
As to `O=C(O)CCC(F)(F)C(F)(F)C(F)(F)F`, the compound was called inactive.
On to `C[Si](Cl)(Cl)CCC(F)(F)C(F)(F)C(F)(F)C(F)(F)C(F)(F)C(F)(F)F`, for which the result was inactive.
The result for `NC(O)(C(F)(F)F)C(F)(F)F` reads “inactive”; that for `C=CC(=O)OCC(F)(F)C(F)(F)C(F)(F)COC(=O)C=C`, “inactive”; that for `O=S(=O)(OCC(F)(F)F)C(F)(F)C(F)(F)C(F)(F)C(F)(F)F`, “inactive”.
As for `CO[Si](C)(CCC(F)(F)C(F)(F)C(F)(F)C(F)(F)C(F)(F)C(F)(F)F)OC`, the call was inactive.
The result for `O=S(=O)(O)CCC(F)(F)C(F)(F)C(F)(F)C(F)(F)C(F)(F)C(F)(F)C(F)(F)C(F)(F)F` reads “inactive”.
The result for `O=C(O)C(F)(F)OC(F)(F)C(F)(F)OC(F)(F)C(F)(F)OC(F)(F)F` reads “inactive”; that for `O=C(O)C(F)(F)C(F)(F)C(F)(F)OC(F)(C(F)(F)F)C(F)(F)F`, “inactive”.
In the case of `OCC(F)(F)C(F)(F)C(F)(F)C(F)(F)C(F)(F)C(F)(F)CO` it was “inactive”; in that of `O=C(O)C(F)(F)C(F)(F)C(F)(F)C(F)(F)C(F)(F)C(F)(F)C(F)F`, “inactive”; in that of `CN(C(=O)C(F)(F)C(F)(F)C(F)(F)F)[Si](C)(C)C`, “inactive”.
Take `O=C(F)C1(F)C(F)(F)C(F)(F)C(F)(F)C(F)(F)C1(F)F`: the outcome was inactive.
In the case of `FC(F)(F)C(F)(F)C(F)(F)CC1CO1` (stereo not given) it was “inactive”; in that of `OCC(O)CC(F)(F)C(F)(F)C(F)(F)C(F)(F)C(F)(F)C(F)(F)C(F)(F)C(F)(F)F` (stereo not given), “inactive”.
The result for `NC(=O)C(F)(F)C(F)(F)C(F)(F)C(F)(F)C(N)=O` reads “inactive”.
Take `NCC(F)(F)C(F)(F)C(F)(F)C(F)(F)C(F)(F)C(F)(F)C(F)(F)C(F)(F)F`: the compound was classed as inactive.
